Bioassay records (PubChem)
Sm TGR block: blocks Schistosoma mansoni thioredoxin glutathione reductase | Q962Y6 | purified TGR, DTNB reduction, TNB absorbance 405 nm | Potency, µM (highest dose often 114 µM), hits mostly inhibitors | 360,000 tested, 3% active; active means well fitted inhibition curve with a large enough effect; inconclusive means small, poorly fitted or top-dose-only effect; inactive means no such curve, though single readings can be large or run the other way; further: nearly all actives have a fitted effect of over 60% in size
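First, TGR (20 nM dispensed) and NADPH were mixed with compound. Second, a 15 min room-temperature incubation followed. Third, further NADPH and then DTNB were added to start the reaction. Finally, TNB absorbance was monitored kinetically.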
Shiga toxin inh: inhibitors of Shiga toxin in Vero cells; Vero cells, Shiga toxin protein synthesis inhibition reporter; inhibition, % at 38.7 µM; 290,000 tested, 9.2% active; in the data active means inhibition mostly above about 28%, no sharp cut-off; inactive means mostly below about 43%
Cycloheximide cs: counter-screen for Shiga toxin inhibitors: cycloheximide protein synthesis inhibition; cell reporter, cycloheximide protein synthesis inhibition counterscreen; max response, %; 300,000 tested, 12% active; AID 2314; in the data active means max response mostly above about 13%, no sharp cut-off; inactive means mostly below about 14%; further: read at 38.3 µM for the half of the compounds with a filed dose
FMDV antiviral: foot and mouth disease virus antiviral activity; Potency, µM (highest dose often 57.9 µM), hits mostly inhibitors; 410,000 tested, 1.2% active; AID 1159524; FMDV antiviral cell-based qHTS; calls by dose curve; tested in HEK293T cells; further: read-out not given here; nearly all actives have a fitted effect of over 45% in size
A number is an active result; 0 = inactive; ? = inconclusive; - = no result shown; + = active, no number; ! = a repeat was not active. This is a sample that favours compounds with a hit; in the whole collection about 12% have one here.

SMILES	Sm TGR block	Shiga toxin inh	Cycloheximide cs	FMDV antiviral
OCCN1CCN(CC(O)COc2ccc(-c3ccccc3)cc2)CC1 (centres undefined)	0	73.9	32.4	0
NC(=O)c1cc2ccc(O)cc2oc1=NCc1ccccc1	0	0	15.7	0
O=C(Nc1ccc(N2CCCC2)c(Cl)c1)c1cccnc1	50.1µM	54.4	38.6	0
O=C(CC(Sc1ccccc1)c1cccs1)c1ccco1 (centres undefined)	0	57	26	-
Cc1ccn2c(C(=O)N/N=C\c3cccs3)c(C)nc2c1	0	0	16.2	0
O=S(=O)(NCCNc1ncc(C(F)(F)F)cc1Cl)C(F)(F)F	-	57	0	0
O=C1c2ccccc2C(=O)N1CCC1=CCCCC1	0	89	41	0
Cc1ccc(N2C(=O)CCSC23C(=O)N(Cc2ccccc2)c2ccccc23)cc1F (centres undefined)	0	-	-	0
O=C(CSc1ncccn1)NC(=O)Cc1ccccc1	0	-	-	0
COc1ccc(NC(=O)c2ccc3c(c2)OCO3)cc1	0	0	33	0
COc1ccc(-c2nc3n(n2)C(c2ccc(OC)c(OC)c2)C(C(=O)Nc2cccnc2)=C(C)N3)cc1 (centres undefined)	?	-	-	0
O=C(NCc1ccccn1)Nc1ccc(Br)cc1	0	28.8	12.5	0
CCCN1CCN(C(=O)Cn2ncc3c4ccccc4n(Cc4cccc(Cl)c4)c3c2=O)CC1	0	-	-	0
CCc1cc2c(cc3c(=O)n(CCCC(=O)NCc4cccc(Cl)c4)ncn32)s1	0	-	-	0
COc1cccc(-c2ccc3nccn3c2)c1	-	-	-	0
O=C1CN(S(=O)(=O)c2ccc3c(c2)OCCO3)CCN1S(=O)(=O)c1c(F)cccc1F	-	0	0	-
COc1ccc2sc(C)cc(=O)c2c1	-	-	-	0
O=C(NCc1cccs1)c1cc(-c2cccc(Cl)c2)on1	0	43.6	25.6	0
C/C(=N\NC(=O)C1CC1)c1ccc(OC(F)F)cc1	0	51	0	0
Cc1c(Cl)cccc1NC(=O)CCN1C(=O)c2ccccc2Sc2ncccc21	0	-	-	0
Cc1ccc2c(Cl)c(C(=O)NC3CC3)sc2c1	0	61	47	0
Cc1sc(NC(=O)/C=C/c2ccc3c(c2)OCO3)nc1-c1ccccc1	0	0	0	6.31µM
O=C(NCc1ccco1)c1ccc(-c2ccccc2Cl)o1	25µM	0	43	0
C/C(=N\NC(=O)c1ccccn1)c1ccc(Cl)cc1	0	52.9	32.8	0
COCc1ccc(CN2CCc3c([nH]c4ccccc34)C2C(C)(C)C)o1 (centres undefined)	0	0	20.7	0
SMILES	Sm TGR block	Shiga toxin inh	Cycloheximide cs	FMDV antiviral
CCOc1ccc(CNc2ccc3c(c2)nc(C)n3C)cc1	0	+	25.3	0
CCc1nccn1CCC(=O)N1CCCC(N2CCN(c3cccc(Cl)c3)CC2)C1 (centres undefined)	0	49	31	0
CCn1nc([N+](=O)[O-])c(C(C#N)c2nc3cc(C(F)(F)F)ccc3s2)c(Cl)c1=O (centres undefined)	3.98µM	0	0	2µM
CC(C)CCNC(=O)c1ccc(Cn2c(=O)c3cccn3c3cccnc32)cc1	0	-	-	0
COc1ccc2c(c1)nc(SCC(=O)C(C)(C)C)n2C	0	0	0	-
CCCCOc1ccc(C2=NNC(=O)CC2)cc1	0	40.3	0	0
COc1ccccc1N1CCN(c2ccc(=O)n(CC(=O)NCc3ccc(F)cc3)n2)CC1	0	-	-	?
N#Cc1cccc(N=Cc2c(O)ccc3ccccc23)c1	0	0	0	0
Cc1c(-c2ccccc2)n(-c2ccccc2O)c2nc3c(c(=O)n(C)c(=O)n3C)n12	0	-	-	25.1µM
CCOC(=O)c1c(C)oc2c(Cl)cc(NS(=O)(=O)c3ccc(Cl)c(C)c3)cc12	0	-	-	0
Cc1nc2ccn(Cc3cccnc3)c(=O)c2cc1C(=O)N1CCN(c2ccccc2)CC1	0	-	-	0
O=C1Nc2ccc(Br)cc2/C1=C/C(=O)c1ccc2c(c1)OCO2	0	0	0	28.2µM
Cc1cccc(OCc2ccc(-c3nc(C#N)c(NCc4cccnc4)o3)o2)c1	0	-	-	0
CCOC(=O)C1=C(c2ccccc2)NC(=O)NC1c1cc(Cl)c(O)c(OC)c1 (centres undefined)	0	0	0	0
O=C1c2cccc(OCC(=O)N3CCCc4ccccc43)c2CCN1Cc1ccccc1	0	0	14	0
COc1cccc(NC(=O)c2oc3ccccc3c2NC(=O)c2ccccc2C)c1	0	-	-	0
Cc1ccc2oc(-c3cc(NC(=O)CC(C)C)ccc3Cl)nc2c1	0	-	-	0
CC(=O)c1cccc(Nc2ccc(Br)cc2)c1	-	-	-	0
FC(F)(F)c1nc2ccccc2nc1N/N=C\c1ccccc1	0	93.6	18.7	0
CCOc1ccccc1NC(=O)CN1C(=O)COc2ccc(S(=O)(=O)Nc3ccccc3)cc21	0	-	-	0
COc1ccccc1N1CCN(/N=C\c2cccnc2)CC1	0	0	0	0
CC(=O)c1ccc(NC(=O)c2ccc(NC(=O)c3ccco3)cc2)cc1	0	0	0	0
COc1cc(NC(=O)C2CC(=O)N(Cc3ccco3)C2)c(OC)cc1Cl (centres undefined)	0	-	-	0
O=C(COc1cccc2c1CCN(Cc1ccccc1F)C2=O)N1CCOCC1	0	0	0	-
COC(=O)Cn1cnc2c(oc3ccccc32)c1=O	0	41.0	36.5	0
SMILES	Sm TGR block	Shiga toxin inh	Cycloheximide cs	FMDV antiviral
Cn1cccc1CC(=O)N/N=C/c1ccc(C(C)(C)C)cc1	?	54	22	0
CCC1CN(C(=O)N2CCC(C(=O)NCc3cccc(F)c3)CC2)c2cc(C)ccc2O1 (centres undefined)	0	-	-	?
CCN1CCN(C(c2ccccn2)c2c(NC(=O)c3ccccc3)sc(C)c2C)CC1 (centres undefined)	0	0	0	?
CCCCN(CC)CCCNC(=O)C1CCN(c2nc3ccc(CC)cc3s2)CC1	0	-	-	0
Cc1occc1-c1nc(-c2ccncc2)no1	0	79.8	33.6	0
COC(=O)c1nnn(CC(=O)Nc2c(C)cccc2C)c1N	0	-	-	0
C/C(=N/NC(=O)c1ccc(Br)s1)c1cccnc1	0	0	23	0
CCOC(=O)c1csc(CCNC(=O)c2ccccc2)n1	-	-	-	0
Cc1cccn2c(=O)c3cc(C(=O)NCCc4ccc(S(N)(=O)=O)cc4)n(C)c3nc12	0	-	-	0
CCOc1ccc(NC(=O)c2cccnc2C(=O)O)cc1	0	0	0	0
CCC(C)(C)C1CCc2[nH]nc(C(=O)N/N=C(\C)c3ccco3)c2C1 (centres undefined)	0	106.7	61.0	0
O=C(COC(=O)c1cc(-c2cccs2)nc2ccccc12)c1ccc(Br)cc1	0	-	-	0
CN1CCN(c2nc(-c3ccccn3)nc3ccccc23)CC1	0	0	0	0
Cc1ccccc1Cn1ccc(NC(=O)c2nn3cccnc3c2Cl)n1	0	0	22	0
Cc1ccc(Cn2c(/C=C/c3ccco3)nc3ccccc32)cc1	11.2µM	160.5	103.4	0
Cc1ccc2oc(C(=O)NCc3ccc4c(c3)OCO4)c(C)c2c1	0	0	24	0
